ClpP mod: qHTS Assay for Activators of ClpP; purified B. subtilis ClpP, FRET peptide cleavage, 20 min; Potency, µM (titrated, usually from 57.5 µM), without a hit: at the top dose activity change, negative = active; ATP-dependent Clp protease proteolytic subunit (Bacillus subtilis (strain 168)), P80244; 1.9% of 340,000 active; active = well fitted falling curve with a large enough effect; inconclusive = small, poorly fitted or top-dose-only effect; inactive = no such curve, though single readings can be large or run the other way; also: potency is read from the fitted curve at half-maximal effect; the source files actives as falling curves though it sought activators and does not explain the sign; nearly all actives have a fitted effect of over 65% in size
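Purified B. subtilis ClpP, 10 microg/mL final in Tris/HCl pH8 with KCl, BSA, glycerol and Tween-20, cleaved an Abz/nitrotyrosine-quenched decapeptide. Fluorescence (ex 320, em 430) was read at 0 and 20 min at room temperature. Delta was normalized to 5.8 microM ADEP and DMSO/no-enzyme controls.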
Menin-MLL FL inh: displaces fluorescein MLL peptide from human menin | Fluorescence polarization, fluorescein-MLL peptide displacement from menin | FP activity change, % at 61.4 µM | 290,000 tested, under 10 active | AID 1766; active = well fitted curve in the direction sought with a large enough effect in the polarisation, not every such curve was filed as active; inconclusive = small, poorly fitted or top-dose-only effect, or effect the other way, or a change in a side signal; inactive = no such curve, though single readings can be large or run the other way; the % refers to the polarisation; also: % of control where 0% means no effect
p53 reactivation: re-activators of mutant p53; H1299 p53-A138V BP100-luciferase reporter, luminescence, 24 h; Potency, µM (doses to about 92.2 µM), for inactives: at the highest dose activity change, positive = activation, actives largely listed as activators; 0.063% of 320,000 active; active = well fitted activation curve with a large enough effect; inconclusive = small, poorly fitted or top-dose-only effect; inactive = no such curve, though single readings can be large or run the other way; also: potency is read from the fitted curve at half-maximal effect; % of control where 0% means no effect; nearly all actives have a fitted effect of over 45% in size
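H1299 (p53-null), stable ts p53-A138V + BP100-Luc; 1000 cells/well, Opti-MEM/10% FBS; cpd 4 pt, 1:5; 24 h, 37 deg C, 5% CO2; detection reagent 10 min RT; luminescence.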
CXXC DNA block: blocks binding of human MLL CXXC domain to DNA; Q03164; MLL-CXXC / FITC-HOXA9 DNA fluorescence polarization; Potency, µM (doses to about 115 µM), inactives show at the top dose activity change, negative = inhibition, actives largely listed as inhibitors; 0.037% of 290,000 active; AID 2662; active = well fitted inhibition curve with a large enough effect in the polarisation, with a control signal flat, not every such curve was filed as active; inconclusive = small, poorly fitted or top-dose-only effect, or effect the other way, or a change in a side signal; inactive = no such curve, though single readings can be large or run the other way; the % refers to the polarisation; also: potency is read from the fitted curve at half-maximal effect
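Fluorescence polarization: 7 uM MLL-CXXC (stock) preincubated 5 min with compounds, then 50 nM fluorescein-HOX-A9 DNA (stock) added; 30 min ambient. Buffer 50 mM Tris-HCl pH 7.5, 50 mM NaCl, 1 mM DTT, 0.05% BSA.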
Menin MLL FP TR: inhibitors of human menin-MLL interaction, mutant MLL peptide | Potency, µM (titrated, usually from 61.6 µM), without a hit: at the highest dose FP activity change, negative = inhibition, usual class: inhibitors | Menin + Texas Red MLL mutant peptide, fluorescence polarization | 0.23% of 270,000 active | O00255 | AID 1768; active = well fitted inhibition curve with a large enough effect in the polarisation, with a control signal flat, not every such curve was filed as active; inconclusive = small, poorly fitted or top-dose-only effect, or effect the other way, or a change in a side signal; inactive = no such curve, though single readings can be large or run the other way; the % refers to the polarisation; also: potency is read from the fitted curve at half-maximal effect; % of control where 0% means no effect
Active calls of the source: *; [ ] = dose if it differs, or a comment. This is one part of a sample in which hits are shown more often than they occur.

`Cn1c(=O)c2c(ncn2CC(=O)N2CCOCC2)n(C)c1=O` gave ClpP mod 32µM*, Menin-MLL FL inh 1, p53 reactivation -24%, CXXC DNA block -4% and Menin MLL FP TR -6%.
Screening Cc1cc(C)c(S(=O)(=O)c2ccccc2)c(Cl)n1 returned ClpP mod 14µM*, Menin-MLL FL inh -1, p53 reactivation -3%, CXXC DNA block 3% and Menin MLL FP TR 0%.
Screening CCOc1c(Cl)cc(CNc2ccc3[nH]c(=O)[nH]c3c2)cc1OC returned ClpP mod 18%.
Screening COc1ccc(NS(=O)(=O)c2cccc(C(=O)NNC(=O)c3cncc(Br)c3)c2)cc1 returned ClpP mod 28µM* and p53 reactivation 5%.
Screening CCN(CC)c1ccc(C2CC(=O)Nc3cc(OC)c(OC)cc32)cc1 (stereo not given) returned ClpP mod 1%, Menin-MLL FL inh -1, p53 reactivation -1%, CXXC DNA block 3% and Menin MLL FP TR 1%.
`Cn1c(=O)c(Cc2ccccc2)c(O)c2ccccc21` gave ClpP mod 25µM*, Menin-MLL FL inh 1, p53 reactivation 3%, CXXC DNA block 0% and Menin MLL FP TR -5%.
For Cc1ccc2nc(-c3ccc(NC(=O)CCS(=O)(=O)c4ccccc4)cc3)sc2c1 the results were Menin-MLL FL inh 7, p53 reactivation inconclusive, CXXC DNA block 12% and Menin MLL FP TR 2%.
For COc1ccc(N2CCN(c3ccc(N4C(=O)CC(C)C4=O)cc3[N+](=O)[O-])CC2)cc1 (stereo not given) the results were ClpP mod -4%, Menin-MLL FL inh 4, p53 reactivation -1%, CXXC DNA block 9% and Menin MLL FP TR 18%.
For Cc1nc(/C=C/c2ccccc2)cc(/C=C/c2ccccc2)n1 the results were ClpP mod 14µM*, Menin-MLL FL inh 0, p53 reactivation 13% and CXXC DNA block -1%.
Screening O=C(NCc1ccc(Cl)cc1)c1ccc2c(c1)NC(=O)C(CS(=O)(=O)Cc1ccc(F)cc1Cl)N2 (stereo not given) returned ClpP mod 4%.
O=C(NCc1ccccn1)c1coc(=O)c(Br)c1 was read as ClpP mod 16µM*, Menin-MLL FL inh -1, p53 reactivation inconclusive, CXXC DNA block 2% and Menin MLL FP TR 2%.
COc1cccc(-c2nc(SCC(=O)Nc3ccc4c(c3)OCCO4)c(-c3ccc(C)cc3)[nH]2)c1 was read as ClpP mod 28µM*.
COc1ccc2c(CC(=O)NCCN3C(=O)S/C(=C\c4cccnc4)C3=O)coc2c1 was read as ClpP mod 13µM*, Menin-MLL FL inh 0, p53 reactivation 1%, CXXC DNA block 8% and Menin MLL FP TR 2%.
For O=c1c2c(nc3cc(-c4ccc(Br)cc4)[nH]n13)CCCC2 the results were Menin-MLL FL inh 1, p53 reactivation -1%, CXXC DNA block -1% and Menin MLL FP TR -22%.
`CCCNc1cc(C)c(C#N)c2nc3ccccc3n12` gave ClpP mod 2.8µM*, Menin-MLL FL inh 1, p53 reactivation -13%, CXXC DNA block 0% and Menin MLL FP TR -13%.
Screening O=C(CN(c1cccc(C(F)(F)F)c1)S(=O)(=O)c1ccc(Cl)c([N+](=O)[O-])c1)NCc1ccccc1 returned ClpP mod -2%, Menin-MLL FL inh 3, p53 reactivation -9%, CXXC DNA block 14% and Menin MLL FP TR 17%.
For C=C(C)COc1ccc2c(CC)cc(=O)oc2c1 the results were ClpP mod 4%, Menin-MLL FL inh 0, p53 reactivation -1%, CXXC DNA block 19% and Menin MLL FP TR inconclusive.
Screening CC(NCC1COc2ccccc2O1)C1COc2ccccc2O1 (stereo not given) returned Menin-MLL FL inh -1, p53 reactivation -3%, CXXC DNA block 2% and Menin MLL FP TR -25%.
Screening CC(C)=CC(=O)Nc1ccccc1Br returned ClpP mod 1.3µM*, Menin-MLL FL inh 0, p53 reactivation 25%, CXXC DNA block 10% and Menin MLL FP TR -1%.
For CNC(=S)N1CCN(c2c(F)cc3c(=O)c(C(=O)O)cn(C4CC4)c3c2OC)CC1C (stereo not given) the results were ClpP mod 28µM*, Menin-MLL FL inh 1, p53 reactivation 1%, CXXC DNA block 1% and Menin MLL FP TR -10%.

Bioassay records (PubChem)
